How the values were obtained:
[1] = molecular target: T1, Serine/threonine-protein kinase Nek9 (Homo sapiens) (UniProt Q8TD19); conditions: at 1 µM;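 further: each value is a mean percent inhibition of NEK9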
T1 sequence (whole entry): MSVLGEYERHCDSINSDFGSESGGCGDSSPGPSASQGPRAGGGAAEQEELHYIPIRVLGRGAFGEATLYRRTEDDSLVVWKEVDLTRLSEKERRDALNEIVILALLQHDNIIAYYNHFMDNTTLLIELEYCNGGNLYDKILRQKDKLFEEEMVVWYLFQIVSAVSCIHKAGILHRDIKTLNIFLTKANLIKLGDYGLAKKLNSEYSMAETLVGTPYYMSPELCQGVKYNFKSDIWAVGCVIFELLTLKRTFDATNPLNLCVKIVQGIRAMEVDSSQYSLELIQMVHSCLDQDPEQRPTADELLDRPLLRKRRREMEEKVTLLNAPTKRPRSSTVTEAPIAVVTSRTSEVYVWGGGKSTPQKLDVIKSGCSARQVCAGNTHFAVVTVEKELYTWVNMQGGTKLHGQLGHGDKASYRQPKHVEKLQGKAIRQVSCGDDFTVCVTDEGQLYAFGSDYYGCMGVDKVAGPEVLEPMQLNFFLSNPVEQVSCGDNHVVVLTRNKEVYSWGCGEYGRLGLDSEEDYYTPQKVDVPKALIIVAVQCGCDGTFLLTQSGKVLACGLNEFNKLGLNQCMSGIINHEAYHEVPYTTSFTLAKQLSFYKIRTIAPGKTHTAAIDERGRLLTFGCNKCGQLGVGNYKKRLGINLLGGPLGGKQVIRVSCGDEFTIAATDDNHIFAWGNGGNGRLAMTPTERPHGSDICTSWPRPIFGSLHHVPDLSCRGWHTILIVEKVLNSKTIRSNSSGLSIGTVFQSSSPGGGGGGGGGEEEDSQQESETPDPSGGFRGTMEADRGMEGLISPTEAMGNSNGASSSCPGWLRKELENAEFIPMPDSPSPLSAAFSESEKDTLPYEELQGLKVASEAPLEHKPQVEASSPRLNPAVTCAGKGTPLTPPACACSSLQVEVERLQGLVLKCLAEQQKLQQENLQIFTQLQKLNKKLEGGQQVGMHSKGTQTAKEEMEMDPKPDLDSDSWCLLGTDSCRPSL

[2] = molecular target: Serine/threonine-protein kinase PLK1 (Homo sapiens) (UniProt P53350); conditions: at 0.1 µM
Chain of Serine/threonine-protein kinase PLK1 (Homo sapiens) (P53350 whole entry): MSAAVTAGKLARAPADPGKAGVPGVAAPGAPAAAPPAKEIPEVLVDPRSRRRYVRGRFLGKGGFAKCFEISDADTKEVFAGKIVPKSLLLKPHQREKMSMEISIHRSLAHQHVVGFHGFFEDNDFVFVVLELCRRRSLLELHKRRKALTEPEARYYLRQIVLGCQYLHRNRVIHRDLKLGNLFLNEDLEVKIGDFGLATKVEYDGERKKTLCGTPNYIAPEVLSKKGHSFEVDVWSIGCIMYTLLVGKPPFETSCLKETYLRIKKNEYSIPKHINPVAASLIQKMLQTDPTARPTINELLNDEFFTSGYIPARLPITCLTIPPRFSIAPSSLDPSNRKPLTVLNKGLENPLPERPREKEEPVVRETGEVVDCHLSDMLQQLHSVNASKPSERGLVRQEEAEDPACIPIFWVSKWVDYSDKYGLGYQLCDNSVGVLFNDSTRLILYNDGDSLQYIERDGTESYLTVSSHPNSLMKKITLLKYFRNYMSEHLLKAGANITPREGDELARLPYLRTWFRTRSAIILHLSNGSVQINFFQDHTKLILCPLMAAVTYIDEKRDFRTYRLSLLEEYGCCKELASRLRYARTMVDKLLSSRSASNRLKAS

[3] = molecular target: Serine/threonine-protein kinase PLK1 (Homo sapiens) (UniProt P53350); conditions: at 1 µM
[4] = test system: T2, Receptor-type tyrosine-protein kinase FLT3 (Homo sapiens), P36888 [D835Y]; conditions: at 1 µM
T2 sequence (whole entry): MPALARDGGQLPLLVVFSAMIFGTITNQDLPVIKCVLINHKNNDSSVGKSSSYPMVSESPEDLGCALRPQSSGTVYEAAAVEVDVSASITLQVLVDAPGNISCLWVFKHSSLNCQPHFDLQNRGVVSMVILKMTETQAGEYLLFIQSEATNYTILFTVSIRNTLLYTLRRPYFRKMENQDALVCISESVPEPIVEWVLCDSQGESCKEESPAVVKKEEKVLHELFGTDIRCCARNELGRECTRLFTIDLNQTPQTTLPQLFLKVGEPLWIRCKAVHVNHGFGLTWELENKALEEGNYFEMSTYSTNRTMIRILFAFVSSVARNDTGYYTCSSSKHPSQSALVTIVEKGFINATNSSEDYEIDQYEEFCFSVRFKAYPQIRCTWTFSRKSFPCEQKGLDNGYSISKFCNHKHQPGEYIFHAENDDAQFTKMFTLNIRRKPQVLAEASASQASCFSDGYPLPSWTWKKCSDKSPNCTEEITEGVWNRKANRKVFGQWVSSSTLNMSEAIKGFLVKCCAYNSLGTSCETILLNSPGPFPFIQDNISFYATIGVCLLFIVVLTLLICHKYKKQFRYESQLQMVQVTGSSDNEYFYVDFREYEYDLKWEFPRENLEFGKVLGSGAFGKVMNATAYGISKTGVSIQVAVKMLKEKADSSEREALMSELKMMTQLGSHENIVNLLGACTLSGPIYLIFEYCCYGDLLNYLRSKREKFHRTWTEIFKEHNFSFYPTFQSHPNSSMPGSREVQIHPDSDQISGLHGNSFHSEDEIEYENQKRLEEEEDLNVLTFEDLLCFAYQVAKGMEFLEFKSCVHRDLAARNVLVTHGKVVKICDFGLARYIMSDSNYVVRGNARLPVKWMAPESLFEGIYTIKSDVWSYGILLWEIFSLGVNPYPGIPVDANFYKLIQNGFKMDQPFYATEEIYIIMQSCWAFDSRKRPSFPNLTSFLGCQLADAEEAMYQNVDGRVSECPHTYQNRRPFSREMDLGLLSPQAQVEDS

[5] = molecular target: Vascular endothelial growth factor receptor 3 (Homo sapiens) (UniProt P35916); conditions: at 0.1 µM
Chain of Vascular endothelial growth factor receptor 3 (Homo sapiens) (P35916 whole entry): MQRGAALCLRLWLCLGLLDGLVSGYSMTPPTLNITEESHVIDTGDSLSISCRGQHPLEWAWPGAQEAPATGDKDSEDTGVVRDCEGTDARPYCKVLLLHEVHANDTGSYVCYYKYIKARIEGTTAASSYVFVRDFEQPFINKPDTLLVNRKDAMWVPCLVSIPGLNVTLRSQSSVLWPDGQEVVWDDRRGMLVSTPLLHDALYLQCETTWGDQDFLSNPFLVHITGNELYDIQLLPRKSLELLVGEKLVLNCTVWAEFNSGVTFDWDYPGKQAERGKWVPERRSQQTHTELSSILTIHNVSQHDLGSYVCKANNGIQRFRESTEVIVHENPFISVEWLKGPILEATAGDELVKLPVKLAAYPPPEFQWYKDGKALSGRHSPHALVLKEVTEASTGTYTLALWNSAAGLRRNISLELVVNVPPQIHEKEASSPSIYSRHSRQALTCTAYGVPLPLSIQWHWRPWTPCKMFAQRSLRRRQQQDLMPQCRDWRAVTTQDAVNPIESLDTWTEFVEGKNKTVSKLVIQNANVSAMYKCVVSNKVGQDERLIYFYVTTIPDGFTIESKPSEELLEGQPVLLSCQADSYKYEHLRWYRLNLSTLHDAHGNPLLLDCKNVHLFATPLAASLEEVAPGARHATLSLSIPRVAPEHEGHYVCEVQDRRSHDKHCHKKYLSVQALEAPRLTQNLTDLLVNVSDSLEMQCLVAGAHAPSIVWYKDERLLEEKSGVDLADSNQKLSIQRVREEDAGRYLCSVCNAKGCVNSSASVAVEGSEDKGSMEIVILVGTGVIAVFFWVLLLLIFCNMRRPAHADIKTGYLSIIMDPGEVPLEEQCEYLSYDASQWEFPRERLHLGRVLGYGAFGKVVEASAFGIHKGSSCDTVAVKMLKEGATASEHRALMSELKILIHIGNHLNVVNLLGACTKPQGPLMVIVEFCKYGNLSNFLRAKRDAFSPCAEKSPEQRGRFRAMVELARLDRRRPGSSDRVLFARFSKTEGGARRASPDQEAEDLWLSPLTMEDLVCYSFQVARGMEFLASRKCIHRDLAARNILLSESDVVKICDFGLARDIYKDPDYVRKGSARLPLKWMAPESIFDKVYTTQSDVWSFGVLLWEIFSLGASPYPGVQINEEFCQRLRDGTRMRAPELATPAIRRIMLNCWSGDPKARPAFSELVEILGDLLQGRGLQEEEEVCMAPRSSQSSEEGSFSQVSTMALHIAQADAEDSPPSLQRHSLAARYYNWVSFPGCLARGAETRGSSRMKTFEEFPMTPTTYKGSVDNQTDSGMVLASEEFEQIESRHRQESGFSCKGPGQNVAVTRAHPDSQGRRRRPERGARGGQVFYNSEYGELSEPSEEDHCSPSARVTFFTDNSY

[6] = molecular target: Vascular endothelial growth factor receptor 3 (Homo sapiens) (UniProt P35916); conditions: at 1 µM
[7] = molecular target: Macrophage colony-stimulating factor 1 receptor (Homo sapiens) (UniProt P07333); conditions: at 0.1 µM
Chain of Macrophage colony-stimulating factor 1 receptor (Homo sapiens) (P07333 whole entry): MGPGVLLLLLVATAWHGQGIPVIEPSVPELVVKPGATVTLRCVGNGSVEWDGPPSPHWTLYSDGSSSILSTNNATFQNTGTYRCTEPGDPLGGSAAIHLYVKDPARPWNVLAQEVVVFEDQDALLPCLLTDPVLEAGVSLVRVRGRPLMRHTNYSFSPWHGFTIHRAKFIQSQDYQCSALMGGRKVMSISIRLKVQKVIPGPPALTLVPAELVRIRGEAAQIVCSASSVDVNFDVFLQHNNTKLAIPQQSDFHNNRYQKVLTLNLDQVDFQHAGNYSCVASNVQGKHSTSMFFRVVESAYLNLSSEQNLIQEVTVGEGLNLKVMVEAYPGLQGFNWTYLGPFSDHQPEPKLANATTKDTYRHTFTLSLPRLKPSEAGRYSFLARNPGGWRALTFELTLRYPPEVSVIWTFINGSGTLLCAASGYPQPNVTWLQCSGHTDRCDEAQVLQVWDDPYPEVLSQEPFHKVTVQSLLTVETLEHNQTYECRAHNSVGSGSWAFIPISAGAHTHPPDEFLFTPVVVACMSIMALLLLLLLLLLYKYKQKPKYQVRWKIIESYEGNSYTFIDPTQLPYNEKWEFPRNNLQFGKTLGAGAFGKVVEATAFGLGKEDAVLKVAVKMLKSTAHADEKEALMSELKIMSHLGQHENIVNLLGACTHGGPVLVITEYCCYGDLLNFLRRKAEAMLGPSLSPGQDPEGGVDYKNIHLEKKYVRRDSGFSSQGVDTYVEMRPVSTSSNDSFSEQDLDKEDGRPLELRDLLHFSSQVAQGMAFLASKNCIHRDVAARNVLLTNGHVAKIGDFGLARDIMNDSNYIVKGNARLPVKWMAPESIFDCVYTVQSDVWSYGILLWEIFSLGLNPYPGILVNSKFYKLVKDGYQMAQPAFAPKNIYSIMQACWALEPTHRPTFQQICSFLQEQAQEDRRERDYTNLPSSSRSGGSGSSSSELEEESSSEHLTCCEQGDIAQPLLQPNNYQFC

[8] = molecular target: Macrophage colony-stimulating factor 1 receptor (Homo sapiens) (UniProt P07333); conditions: at 1 µM
[9] = molecular target: Tyrosine-protein kinase Fyn (Homo sapiens) (UniProt P06241); conditions: at 0.1 µM
Chain of Tyrosine-protein kinase Fyn (Homo sapiens) (P06241 2-537 limits assumed): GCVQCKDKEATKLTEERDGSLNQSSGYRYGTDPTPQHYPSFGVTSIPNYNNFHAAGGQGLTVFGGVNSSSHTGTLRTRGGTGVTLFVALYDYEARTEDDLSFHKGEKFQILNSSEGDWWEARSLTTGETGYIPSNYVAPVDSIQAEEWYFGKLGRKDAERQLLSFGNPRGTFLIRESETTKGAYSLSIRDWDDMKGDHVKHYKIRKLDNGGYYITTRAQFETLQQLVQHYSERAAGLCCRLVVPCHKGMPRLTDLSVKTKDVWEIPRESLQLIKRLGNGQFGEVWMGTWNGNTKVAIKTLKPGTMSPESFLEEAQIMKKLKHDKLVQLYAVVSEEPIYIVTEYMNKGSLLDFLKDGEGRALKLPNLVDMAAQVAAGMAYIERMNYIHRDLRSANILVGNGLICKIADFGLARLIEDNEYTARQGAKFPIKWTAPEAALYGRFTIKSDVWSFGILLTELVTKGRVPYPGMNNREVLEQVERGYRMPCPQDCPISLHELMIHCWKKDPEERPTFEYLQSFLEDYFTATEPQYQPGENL

[10] = molecular target: Tyrosine-protein kinase Fyn (Homo sapiens) (UniProt P06241); conditions: at 1 µM
[11] = molecular target: Tyrosine-protein kinase HCK (Homo sapiens) (UniProt P08631); conditions: at 0.1 µM
Chain of Tyrosine-protein kinase HCK (Homo sapiens) (P08631 2-526 limits assumed): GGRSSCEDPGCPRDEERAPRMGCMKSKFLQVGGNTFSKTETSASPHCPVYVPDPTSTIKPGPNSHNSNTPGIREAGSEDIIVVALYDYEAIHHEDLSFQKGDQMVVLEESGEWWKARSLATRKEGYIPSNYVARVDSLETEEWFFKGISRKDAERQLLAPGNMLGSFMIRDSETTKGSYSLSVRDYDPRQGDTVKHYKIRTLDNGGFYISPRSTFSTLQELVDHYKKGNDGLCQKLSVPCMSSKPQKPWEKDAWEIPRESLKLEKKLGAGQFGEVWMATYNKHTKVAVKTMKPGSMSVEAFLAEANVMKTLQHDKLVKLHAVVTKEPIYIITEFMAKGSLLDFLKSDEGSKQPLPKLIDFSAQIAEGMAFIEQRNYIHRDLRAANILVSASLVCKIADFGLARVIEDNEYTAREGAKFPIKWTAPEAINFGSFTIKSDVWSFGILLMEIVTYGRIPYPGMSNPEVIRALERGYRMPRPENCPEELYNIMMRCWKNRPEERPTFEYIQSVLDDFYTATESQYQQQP

[12] = molecular target: Tyrosine-protein kinase HCK (Homo sapiens) (UniProt P08631); conditions: at 1 µM
[13] = molecular target: Insulin-like growth factor 1 receptor (Homo sapiens) (UniProt P08069); conditions: at 0.1 µM
[14] = molecular target: Insulin-like growth factor 1 receptor (Homo sapiens) (UniProt P08069); conditions: at 1 µM
[15] = molecular target: Insulin receptor (Homo sapiens) (UniProt P06213); conditions: at 0.1 µM
[16] = molecular target: Insulin receptor (Homo sapiens) (UniProt P06213); conditions: at 1 µM
[17] = molecular target: Insulin receptor-related protein (Homo sapiens) (UniProt P14616); conditions: at 0.1 µM
[18] = molecular target: Insulin receptor-related protein (Homo sapiens) (UniProt P14616); conditions: at 1 µM
[19] = molecular target: T3, Tyrosine-protein kinase ITK/TSK (Homo sapiens) (UniProt Q08881); conditions: at 0.1 µM;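 further: mean percent inhibition of ITK from the GSK PKIS screen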
T3 sequence (whole entry): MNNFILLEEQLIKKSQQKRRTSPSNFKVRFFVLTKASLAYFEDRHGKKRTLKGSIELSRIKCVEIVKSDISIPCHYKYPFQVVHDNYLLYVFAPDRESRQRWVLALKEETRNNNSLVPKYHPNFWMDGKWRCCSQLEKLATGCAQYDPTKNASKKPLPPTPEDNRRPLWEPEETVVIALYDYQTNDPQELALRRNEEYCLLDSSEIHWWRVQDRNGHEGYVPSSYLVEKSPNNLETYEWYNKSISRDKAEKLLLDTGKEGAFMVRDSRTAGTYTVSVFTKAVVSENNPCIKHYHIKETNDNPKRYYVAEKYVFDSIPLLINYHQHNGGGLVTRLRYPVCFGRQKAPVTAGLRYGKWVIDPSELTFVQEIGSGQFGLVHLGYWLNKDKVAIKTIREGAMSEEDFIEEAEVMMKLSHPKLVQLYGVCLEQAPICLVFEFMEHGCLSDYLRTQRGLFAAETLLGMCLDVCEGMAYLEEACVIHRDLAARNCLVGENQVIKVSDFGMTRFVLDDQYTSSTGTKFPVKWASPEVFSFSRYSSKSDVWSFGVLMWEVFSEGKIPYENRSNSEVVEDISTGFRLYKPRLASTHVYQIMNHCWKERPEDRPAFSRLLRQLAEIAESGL

[20] = molecular target: T4, Dual specificity protein kinase TTK (Homo sapiens) (UniProt P33981); conditions: at 0.1 µM
T4 sequence (whole entry): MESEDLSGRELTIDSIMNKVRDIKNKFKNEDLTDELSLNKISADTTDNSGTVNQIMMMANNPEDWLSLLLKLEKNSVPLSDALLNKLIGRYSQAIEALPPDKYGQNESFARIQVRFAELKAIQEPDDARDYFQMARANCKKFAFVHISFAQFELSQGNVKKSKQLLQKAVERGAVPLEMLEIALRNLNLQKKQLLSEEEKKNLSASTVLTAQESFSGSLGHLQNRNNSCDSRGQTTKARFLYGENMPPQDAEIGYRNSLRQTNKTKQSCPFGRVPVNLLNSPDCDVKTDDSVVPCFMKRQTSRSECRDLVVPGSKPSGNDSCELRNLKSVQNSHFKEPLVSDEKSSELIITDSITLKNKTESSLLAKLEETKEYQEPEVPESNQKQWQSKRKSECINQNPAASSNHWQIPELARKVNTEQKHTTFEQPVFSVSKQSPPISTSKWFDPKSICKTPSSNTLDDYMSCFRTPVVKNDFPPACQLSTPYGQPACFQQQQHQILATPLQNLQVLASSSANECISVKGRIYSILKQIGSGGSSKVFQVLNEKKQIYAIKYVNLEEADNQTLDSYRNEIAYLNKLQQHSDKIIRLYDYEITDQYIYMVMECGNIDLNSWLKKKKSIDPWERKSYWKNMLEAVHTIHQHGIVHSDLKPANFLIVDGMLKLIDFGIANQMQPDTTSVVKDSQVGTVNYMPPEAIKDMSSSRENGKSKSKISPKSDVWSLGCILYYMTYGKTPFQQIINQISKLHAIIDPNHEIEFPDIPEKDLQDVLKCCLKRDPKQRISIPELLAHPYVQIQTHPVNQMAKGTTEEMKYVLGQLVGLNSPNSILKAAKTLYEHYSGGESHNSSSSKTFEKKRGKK

CCS(=O)(=O)c1ccc(OC)c(Nc2ncc(-c3ccccc3Cl)o2)c1
inhibition [1]: 6.89%
inhibition [2]: 0.86%
inhibition [3]: 3.51%
inhibition [4]: 17.4%
inhibition [5]: 7.55%
inhibition [6]: 29.9%
inhibition [7]: 9.53%
inhibition [8]: 40.3%
inhibition [9]: 2.29%
inhibition [10]: 19.1%
inhibition [11]: 4.06%
inhibition [12]: 11.8%
inhibition [13]: 1.62%
inhibition [14]: 5.87%
inhibition [15]: -0.92%
inhibition [16]: 3.26%
inhibition [17]: 1.25%
inhibition [18]: 3.78%
inhibition [19]: 0.29%

O=C(Nc1ccc(Oc2ccc3[nH]c(NC(=O)c4ccccc4)nc3c2)cc1)Nc1cc(C(F)(F)F)ccc1F
inhibition [1]: 10.3%
inhibition [2]: 2.66%
inhibition [3]: 1.84%
inhibition [20]: 5.51%
inhibition [4]: 14%
inhibition [5]: 14.1%
inhibition [6]: 36.2%
inhibition [7]: 4.75%
inhibition [8]: 48.1%
inhibition [9]: 3.06%
inhibition [10]: 21.5%
inhibition [11]: 7.45%
inhibition [12]: 21.8%
inhibition [13]: 10.6%
inhibition [14]: 7.91%
inhibition [15]: 2%
inhibition [16]: 2.26%
inhibition [17]: 2.66%
inhibition [18]: 3.55%
inhibition [19]: 1.11%

CN1CCN(CCCNc2nc3ccc(Oc4ccc(NC(=O)Nc5cc(C(F)(F)F)ccc5F)cc4)cc3[nH]2)CC1
inhibition [1]: -1.83%
inhibition [2]: 1.78%
inhibition [3]: 0.98%
inhibition [20]: 1.87%
inhibition [4]: 1.66%
inhibition [6]: -0.49%
inhibition [7]: 3.57%
inhibition [8]: 17.3%
inhibition [9]: -4.47%
inhibition [10]: -1.88%
inhibition [11]: 4.66%
inhibition [12]: 9.14%
inhibition [13]: -9.82%
inhibition [14]: -7.78%
inhibition [15]: -3.22%
inhibition [17]: 1.22%
inhibition [18]: 0.55%
inhibition [19]: -2.06%

Cc1ccc(NC(=O)c2ccoc2)cc1-c1ccc(C(=O)NCC2CC2)cc1
inhibition [1]: 4.64%
inhibition [2]: 2.06%
inhibition [3]: -0.9%
inhibition [20]: 4.04%
inhibition [4]: 5.74%
inhibition [5]: 0.17%
inhibition [6]: 6.22%
inhibition [7]: -2.68%
inhibition [8]: 2.71%
inhibition [9]: 0.65%
inhibition [10]: 1.16%
inhibition [11]: 4.54%
inhibition [12]: 5.55%
inhibition [13]: 2.46%
inhibition [14]: 1.25%
inhibition [15]: 1.81%
inhibition [16]: 3.42%
inhibition [17]: 0.32%
inhibition [18]: 0.32%
inhibition [19]: -0.83%

COc1ccc2cc(-c3c(-c4ccncc4)nc(-c4ccc([S+](C)[O-])cc4C)n3C)ccc2c1 (stereo not given)
inhibition [1]: -2.02%
inhibition [2]: -0.27%
inhibition [3]: -0.2%
inhibition [20]: -1.41%
inhibition [4]: 4.56%
inhibition [5]: 2.68%
inhibition [6]: 9.41%
inhibition [9]: 1.51%
inhibition [10]: 1.8%
inhibition [11]: -0.56%
inhibition [12]: 4.6%
inhibition [13]: 0.87%
inhibition [14]: 1.27%
inhibition [15]: 0.15%
inhibition [16]: 2.57%
inhibition [17]: -0.96%
inhibition [18]: 1.18%
inhibition [19]: 0.02%
